From PubChem BioAssay (NCATS) come the findings set out here.

“And” between values parts separate entries of the source, which are not always exact repeats. Identical values can stand only once. Inconclusive results are not listed. A call without a number means that no potency is given here. The source made the active and inactive calls. Calls follow the shape of the dose curve; as a rule, active = well fitted cell-killing curve with a large enough effect; inconclusive = small, poorly fitted or top-dose-only effect; inactive = flat fitted curve, though single readings scatter. Where a SMILES comes first, the peptide text is derived from it. Bridges are numbered along the chain shown (N, C = ends). [ ]: non-standard residue; d: D form. hArg = N=C(N)NCCCC[C@H](N)C(=O)O; Mpa = O=C(O)CCS
Potency is read from the fitted curve at half-maximal effect.

The experiment can be described thus: Cellular viability qHTS for adrenocortical cancer (ACC) cell line NCI-H295R (AID 1963990). Also: nearly all actives have a fitted effect of over 60% in size. The following applies: CellTiter-Glo ATP luminescence, 48 h; series mostly up to 46.1 µM. In a few lines:
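Adrenocortical carcinoma cells, suspended at 300 000 cells/mL in serum-free DMEM plus ITS, rested overnight before pin transfer of compound. After two days' incubation, ATP-dependent luminescence was recorded and curve-fitted.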
For orientation: qHTS replaces the single test concentration by a dilution series.
As for `O=C1CC2(CCCC2)CC(=O)N1`, the Potency result was “inactive”. As for `CCO/C([O-])=N/c1c[n+](N2CCOCC2)no1`, the Potency entry is “inactive”.

As for `CO/N=C(/C(=O)N[C@@H]1C(=O)N2C(C(=O)[O-])=C(C[n+]3ccn4ncccc43)CS[C@H]12)c1nsc(N)n1`, the Potency entry is “inactive”. The same measure for `CN1C(=O)c2ccccc2C1=O`: “inactive”. The entry for `CCN(CC)S(=O)(=O)c1ccc(C(=O)O)cc1` is “inactive”; for `CCN1CC(CCN2CCOCC2)C(c2ccccc2)(c2ccccc2)C1=O` (stereo not given) it is “inactive”; for `CO[C@@H]1[C@@H](O[C@@H]2O[C@H](C)[C@@H](O[C@H]3C[C@@](C)(O)[C@@H](O)[C@H](C)O3)[C@H](N(C)C)[C@H]2O)[C@@H](CC=O)C[C@@H](C)[C@@H](O[C@@H]2CC[C@H](N(C)C)[C@@H](C)O2)/C=C/C=C/C[C@@H](C)OC(=O)C[C@H]1OC(C)=O` it is “inactive”. The same measure for `CC(CN(C)C)C(C)(O)Cc1ccc(Cl)cc1` (stereo not given): “inactive”.

Consider `O=C(Nc1cccnc1)c1cc(-c2ccnc(F)c2)ccc1OCc1ccccc1`, for which the Potency entry is “inactive”. The entry for `Cl/C(=C\n1cncn1)c1ccc(Cl)cc1Cl` is “inactive”; for `CC(C)C(=O)Nc1cccc(C(F)(F)F)c1` it is “inactive”. The entry for `O=C(O)c1[nH]n(-c2ccc(S(=O)(=O)O)cc2)c(=O)c1N=Nc1ccc(S(=O)(=O)O)cc1` is “inactive”.

Turning to `CC(C)NCC(O)c1ccc2ccccc2c1` (stereo not given), the Potency entry is “inactive”.

Regarding `COc1cc2nc(Cl)nc(N)c2cc1OC`, the Potency entry was “inactive”. As for `Nc1ncnc(Nc2ccccc2)n1`, the Potency result was “inactive”. The entry for `O=C(O)c1cn(C2CC2)c2cc(Cl)c(F)cc2c1=O` is “inactive”. The entry for `Cc1cc(-n2nc3ccc(Cl)cc3n2)c(O)c(C(C)(C)C)c1` is “inactive”.

With `CCOC(=O)C(C#N)=C(c1ccccc1)c1ccccc1`, the Potency entry was “inactive”. The entry for `O=C(O)[C@@H]1CSCN1` is “inactive”. The entry for `Nc1ccncc1N` is “inactive”; for `O=C(NCC(=O)N1CC[C@H](NC2CCC(O)(c3ccc(-c4ncccn4)cn3)CC2)C1)c1cccc(C(F)(F)F)c1` (stereo not given in full) it is “inactive”; for `Cc1ccc(C(=O)C(C)CN2CCCCC2)cc1` (stereo not given) it is “inactive”. The entry for `O=C(NN1CCCC1)NS(=O)(=O)c1ccc(Cl)cc1` is “inactive”; for `Nc1ncnc2c1ncn2Cc1c(F)cccc1Cl` it is “inactive”; for `CCCCCCCCCCCCCCCC(=O)OC(C)C` it is “inactive”. For `CCCCCC(C)N` (stereo not given), the Potency entry is “inactive”. Turning to `N#Cc1cccc(-c2c[nH]c3ncnc(N4CCOCC4)c23)c1`, the Potency result was “inactive”. In the case of `CO/N=C(\C(=O)N[C@@H]1C(=O)N2C(C(=O)O)=C(CSc3nc(=O)c(O)nn3C)CS[C@H]12)c1csc(N)n1`, the Potency result was “inactive”. In the case of `CC(C)(C)NCC(O)COc1ccc(NC(=O)NC2CCCCC2)cc1` (stereo not given), the Potency entry was “inactive”. As to `CC(N)CCCC(C)(C)O` (stereo not given), the Potency result is “inactive”.

Turning to `NC(=O)[C@@H]1CSSCCC(=O)N[C@@H](CCCCN=C(N)N)C(=O)NCC(=O)N[C@@H](CC(=O)O)C(=O)N[C@@H](Cc2c[nH]c3ccccc23)C(=O)N2CCC[C@H]2C(=O)N1` ([Mpa][hArg]GDWPC-NH2; disulfide 1-7), the Potency entry is “inactive”. For the molecule `CN(C)C(=O)CNC(=O)Cc1ccccc1`, the Potency result was “inactive”. The same measure for `Oc1c(I)cc(Cl)c2cccnc12`: 14.6 µM (active); for `CCOc1cc2ncc(C#N)c(Nc3ccc(F)c(Cl)c3)c2cc1NC(=O)/C=C/CN(C)C`: 3.55 µM (active); for `CCCCN(CCN(CCCC)C(=O)N1CCOCC1)C(=O)N1CCOCC1`: “inactive”.

As for `COP(=O)(OC)OC(c1ccc(Cl)cc1)P(=O)(OC)OC` (stereo not given), the Potency result was “inactive”. The same measure for `CC(=O)c1cc2ccccc2s1`: “inactive”; for `NS(=O)(=O)c1ccc(C(=O)O)cc1`: “inactive”; for `Nc1ccn([C@@H]2O[C@H](CO)[C@@H](O)C2(F)F)c(=O)n1`: 2.06 µM (active) and 794 nM (active). Turning to `CC1c2ccccc2CN1NC(=O)c1ccc(Cl)c(S(N)(=O)=O)c1` (stereo not given), the Potency result was “inactive”.
